The values below come from PubChem BioAssay.

“And” between values parts separate entries of the source, which are not always exact repeats. Identical values can stand only once. Records with an inconclusive call do not appear. For part of these data: Measured potencies and affinities stand elsewhere. The source made the active and inactive calls.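 Rule for the calls, unless noted: active = normalized viability below 100% at a tested concentration; inactive = the rest.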

A short description of test [1]: polyglutamine-triggered caspase-3 activation inhibitors, cell-based (AID 1583). The conditions noted are these: polyglutamine-induced caspase-3 activation, cell assay; stronger effect = higher value;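 tested at 10 µM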.
A short description of test [2]: suppressors of polyQ aggregation in yeast, 75Q-TubU reporter (AID 1593). The settings on record: Yeast 75Q polyglutamine aggregation reporter.
Test [3] can be described thus: rescue of polyQ-huntingtin neuronal dysfunction in worms, whole organism, C. elegans mechanosensory neurons, N-terminal huntingtin (AID 1599). The conditions noted are these: touch response, stronger effect = higher value.
Test [4] in a line: inhibitors of mitochondrial cytochrome c release, biochemical, purified mitochondria (AID 1603).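 Note: mouse liver mitochondria challenged with calcium chloride; signal normalized to the plate average as 100%.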 The settings on record: stronger effect = lower value.
Test [5] is described as follows: inhibitors of polyQ protein aggregation (AID 1604). The conditions noted are these: polyglutamine-induced protein aggregation inhibition assay; stronger effect = higher value; tested at 2.5 µM.
Test [6] in a line: enhancers of glutamate uptake in motor neurons, MN-1 cell line (AID 1612).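 Note: tested at 1 µM final; 0% = mean of DMSO vehicle wells on each plate; positive means more glutamate uptake than control and negative means less.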 The conditions noted are these: MN-1 motor neuron cells, stronger effect = higher value.
Test [7] can be described thus: suppressors of polyglutamine aggregation in yeast, 75Q-TubH (AID 1616). The settings on record: S. cerevisiae 75Q-TubH polyglutamine aggregation suppression; stronger effect = higher value.
The nature of test [8]: hESC survival regulators, cell-based (AID 493140; call rule not given here;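 note: cells exposed to compounds for four days before counting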). The conditions noted are these: human embryonic stem cell survival screen; stronger effect = higher value.
The target of test [9] is 6-phosphogluconate dehydrogenase, decarboxylating (Homo sapiens) (UniProt P52209). Description: 6PGD enzyme inhibitors, primary screen, biochemical, human, recombinant enzyme, NADPH absorbance (AID 1159550;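 active = at least 20% inhibition of 6-phosphogluconate dehydrogenase activity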). The conditions noted are these: recombinant 6PGD, NADPH absorbance 341 nm; at 10 µM; stronger effect = higher value.
Sequence of 6-phosphogluconate dehydrogenase, decarboxylating (Homo sapiens) (P52209 whole entry, looked up): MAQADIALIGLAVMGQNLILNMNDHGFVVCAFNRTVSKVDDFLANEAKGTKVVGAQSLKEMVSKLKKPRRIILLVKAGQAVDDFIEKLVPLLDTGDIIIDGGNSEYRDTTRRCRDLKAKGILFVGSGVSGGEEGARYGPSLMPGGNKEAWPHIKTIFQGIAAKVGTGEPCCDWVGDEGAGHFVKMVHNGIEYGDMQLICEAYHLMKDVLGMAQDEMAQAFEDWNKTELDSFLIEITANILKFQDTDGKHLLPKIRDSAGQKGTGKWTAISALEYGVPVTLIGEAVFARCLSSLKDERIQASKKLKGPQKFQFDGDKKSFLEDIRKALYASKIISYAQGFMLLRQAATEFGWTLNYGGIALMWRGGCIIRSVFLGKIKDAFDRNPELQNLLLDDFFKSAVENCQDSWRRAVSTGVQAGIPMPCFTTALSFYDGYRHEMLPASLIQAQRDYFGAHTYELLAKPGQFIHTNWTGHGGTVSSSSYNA
Test [10] can be described thus: differential killing of epithelial or mesenchymal cells, primary screen, imaging, PC-3E GFP, TEM4-18 mCherry, co-culture (AID 1345086;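 active = compounds killing one labelled cell type while sparing the other, by normalised counts and ratio limits, not self-fluorescent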;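 for all read-outs here: cells exposed to compound for 72 h before imaging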;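 for red/green cell ratio (normalised): normalised mesenchymal count divided by normalised epithelial count so high means epithelial killing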). The conditions noted are these: imaging cell counts, at 1 µM; for red/green cell ratio (normalised): actives lie on both sides, counts scaled to control wells, 1 = unselective.
Test [11] can be described thus: SU-DIPG-VI glioma cell viability, MIPE4.0 library, CellTiter-Glo luminescence, qHTS (AID 1347066; cut-off not given, nearly all actives have AC50 up to about 30 µM;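 note: cells exposed to compound for 48 hours before readout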). The conditions noted are these: CellTiter-Glo ATP luminescence.
Test [12] in a line: survival rescue of mitochondrial mutant cells in low glucose, primary screen, MELAS cybrids, Rieske KO mouse fibroblasts, CellTiter-Glo (AID 1508586;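 active = mean z-score across replicates of 1.96 or higher in either the MELAS or the Rieske mutant cell line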;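 note: z relative to plate mean and SD of compound and empty wells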).
A short description of test [13]: ovarian cancer cell viability with rucaparib, profiling panel, oncology-focused library, rucaparib conditional (AID 1508598). The conditions noted are these: patient-derived ovarian cancer cells, CellTiter-Glo viability, 144 h, stronger effect = lower value.
Test [14] addresses NAD(+) hydrolase SARM1 (Homo sapiens) (UniProt Q6SZW1). Description: SARM1 TIR NADase inhibitors, cell lysate, NAD-Glo luminescence (AID 1508614;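 active = compound whose remaining NAD level is above about 45 nM, limit read from the data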;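 note: higher remaining NAD means stronger inhibition of SARM1 NADase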). The conditions noted are these: SAM-TIR HEK293T lysate NADase, at 1 µM, stronger effect = higher value.
Test [15] addresses Mitogen-activated protein kinase 7 (Homo sapiens) (UniProt Q13164). Briefly: ERK5 transactivation activators in reporter cells, primary screen, cell-based, HTS (AID 1508626;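 active = luciferase signal above three times the same-plate solvent-only control wells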;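 note: luciferase driven by Gal4-ERK5 fusion binding five Gal4 sites before minimal TATA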). The settings on record: HeLa Gal4-ERK5 transactivation, 18 h, at 5 µM, stronger effect = higher value.
Test [16] can be described thus: viability rescue of complex I mutant cybrids, primary screen, cell-based, galactose medium, ATP luminescence (AID 1645843;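 active = z-score of at least 1.8 in each of two replicates, scored against plate mean and spread of sample wells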;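 note: positive z means more ATP and so rescue of galactose-driven cybrid death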). The settings on record: complex I mutant cybrid cells, 72 h, stronger effect = higher value.
The nature of test [17]: sensitizers of A549 cells to miR-34 induction, primary screen, imaging, A549 dox-inducible miR-34, nuclei and caspase counts (AID 1347080;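 active = compounds whose cell count with miR-34 switched on is under 0.7 times the count with it off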). The settings on record: A549 miR-34 inducible, Hoechst nuclei count, 48 h.
The mark [18] stands for this setting: measured here: epithelial PC-3E GFP cell survival.
The mark [19] stands for this setting: measured here: mesenchymal TEM4-18 mCherry cell survival.
The mark [20] stands for this setting: MELAS cybrid survival, CellTiter-Glo 48 h, stronger effect = higher value.
Setting [21] is: Rieske KO mouse fibroblast survival, CellTiter-Glo 72 h.

Sequence of Mitogen-activated protein kinase 7 (Homo sapiens) (Q13164 whole entry, looked up, the tested form may be a part): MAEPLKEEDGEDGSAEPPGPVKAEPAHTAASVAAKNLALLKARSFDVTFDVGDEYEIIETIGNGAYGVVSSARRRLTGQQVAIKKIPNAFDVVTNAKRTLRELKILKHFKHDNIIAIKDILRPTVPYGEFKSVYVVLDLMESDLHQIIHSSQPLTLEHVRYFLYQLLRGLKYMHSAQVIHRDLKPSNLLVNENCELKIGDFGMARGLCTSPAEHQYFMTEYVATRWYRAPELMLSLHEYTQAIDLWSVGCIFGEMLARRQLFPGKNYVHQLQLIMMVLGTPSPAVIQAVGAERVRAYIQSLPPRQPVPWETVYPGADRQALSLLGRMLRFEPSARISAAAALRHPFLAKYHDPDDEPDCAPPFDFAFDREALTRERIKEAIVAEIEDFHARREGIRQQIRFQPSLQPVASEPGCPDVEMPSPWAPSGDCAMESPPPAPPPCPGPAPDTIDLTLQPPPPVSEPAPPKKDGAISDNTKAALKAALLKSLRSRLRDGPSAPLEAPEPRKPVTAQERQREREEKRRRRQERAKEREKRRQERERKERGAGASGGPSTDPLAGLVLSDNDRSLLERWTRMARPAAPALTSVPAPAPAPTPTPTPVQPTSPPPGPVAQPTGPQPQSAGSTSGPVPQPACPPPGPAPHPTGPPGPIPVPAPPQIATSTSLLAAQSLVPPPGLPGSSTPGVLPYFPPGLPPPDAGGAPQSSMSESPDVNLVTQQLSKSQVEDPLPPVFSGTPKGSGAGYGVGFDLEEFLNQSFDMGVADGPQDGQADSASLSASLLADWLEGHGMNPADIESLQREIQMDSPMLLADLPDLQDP
Sequence of NAD(+) hydrolase SARM1 (Homo sapiens) (Q6SZW1 whole entry, looked up, the tested form may be a part): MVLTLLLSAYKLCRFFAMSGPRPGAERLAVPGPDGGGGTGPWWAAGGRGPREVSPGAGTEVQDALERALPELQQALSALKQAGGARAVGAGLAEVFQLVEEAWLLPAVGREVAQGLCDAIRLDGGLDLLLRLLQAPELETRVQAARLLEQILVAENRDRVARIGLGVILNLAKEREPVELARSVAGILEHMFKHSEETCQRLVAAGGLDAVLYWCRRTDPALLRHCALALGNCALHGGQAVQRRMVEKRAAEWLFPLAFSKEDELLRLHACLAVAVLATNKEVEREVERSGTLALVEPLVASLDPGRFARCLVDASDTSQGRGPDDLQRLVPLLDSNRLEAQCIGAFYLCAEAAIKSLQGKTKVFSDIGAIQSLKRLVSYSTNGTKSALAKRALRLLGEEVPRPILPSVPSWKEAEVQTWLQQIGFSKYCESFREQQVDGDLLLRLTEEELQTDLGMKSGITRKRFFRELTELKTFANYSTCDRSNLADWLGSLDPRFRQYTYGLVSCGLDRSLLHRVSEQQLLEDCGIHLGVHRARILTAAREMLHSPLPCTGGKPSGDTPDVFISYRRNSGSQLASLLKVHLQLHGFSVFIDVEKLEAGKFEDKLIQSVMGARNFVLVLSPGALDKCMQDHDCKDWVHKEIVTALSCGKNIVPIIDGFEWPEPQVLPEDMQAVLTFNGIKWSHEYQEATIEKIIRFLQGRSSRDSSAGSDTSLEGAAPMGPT

Consider `COc1c(C)c2c(c(O)c1C/C=C(\C)CCC(=O)O)C(=O)OC2`, for which the values for the inhibition in test [1] and in [9] were -14.6% and -6.15% (inactive), respectively. This compound also showed a score in test [2] of 0.55. Also, in test [3], the rescue above control is 6.21. Besides, in test [4], the cytochrome c release ratio is 1.22. In test [5], this compound came in with an inhibition of aggregation of 35%. Also, in test [6], the glutamate uptake change was -2.33%. For the same compound, in test [7], the aggregation suppression score was determined as 0.18. The survival in [8] is 0.167 (inactive). Further, the red/green cell ratio (normalised) in test [10] is 0.6 (active). In addition, the figures for the normalised cell number in [10] (setting [18]) and in test [10] (setting [19]) were 0.58 and 0.35, respectively. Besides, the compound was classed as inactive in test [11]. Moreover, the z-score in test [12] (setting [20]) is -0.0503; in test [12] (setting [21]), 2.98; in test [16], 1.33 (inactive) and 1.68 (inactive). The viability was 117% (inactive) in test [13] (at 0.000305 µM, OCI-C5x cells, with rucaparib 10 µM, 100% = cells with rucaparib alone); 124% (inactive) in test [13] (at 0.000305 µM, OCI-C5x cells, without rucaparib); 87.8% (active) in [13] (at 0.000305 µM, OCI-P5x cells, with rucaparib 20 µM, 100% = cells with rucaparib alone); 96% (active) in test [13] (at 0.000305 µM, OCI-P5x cells, without rucaparib); 121% (inactive) in test [13] (at 0.00122 µM, OCI-C5x cells, with rucaparib 10 µM, 100% = cells with rucaparib alone); 126% (inactive) in [13] (at 0.00122 µM, OCI-C5x cells, without rucaparib). The viability was 90.6% (active) in test [13] (at 0.00122 µM, OCI-P5x cells, with rucaparib 20 µM, 100% = cells with rucaparib alone); 103% (inactive) in test [13] (at 0.00122 µM, OCI-P5x cells, without rucaparib); 129% (inactive) in test [13] (at 0.00488 µM, OCI-C5x cells, with rucaparib 10 µM, 100% = cells with rucaparib alone); 128% (inactive) in [13] (at 0.00488 µM, OCI-C5x cells, without rucaparib); 96.9% (active) in [13] (at 0.00488 µM, OCI-P5x cells, with rucaparib 20 µM, 100% = cells with rucaparib alone); 109% (inactive) in test [13] (at 0.00488 µM, OCI-P5x cells, without rucaparib). The viability was 121% (inactive) in [13] (at 0.0195 µM, OCI-C5x cells, with rucaparib 10 µM, 100% = cells with rucaparib alone); 129% (inactive) in test [13] (at 0.0195 µM, OCI-C5x cells, without rucaparib); 95.2% (active) in test [13] (at 0.0195 µM, OCI-P5x cells, with rucaparib 20 µM, 100% = cells with rucaparib alone); 112% (inactive) in test [13] (at 0.0195 µM, OCI-P5x cells, without rucaparib); 166% (inactive) in test [13] (at 0.0781 µM, OCI-C5x cells, with rucaparib 10 µM, 100% = cells with rucaparib alone); 162% (inactive) in test [13] (at 0.0781 µM, OCI-C5x cells, without rucaparib). Further, the viability in test [13] (at 0.0781 µM, OCI-P5x cells, with rucaparib 20 µM, 100% = cells with rucaparib alone) is 97.4% (active); in test [13] (at 0.0781 µM, OCI-P5x cells, without rucaparib), 97% (active); in test [13] (at 0.313 µM, OCI-C5x cells, with rucaparib 10 µM, 100% = cells with rucaparib alone), 180% (inactive); in [13] (at 0.313 µM, OCI-C5x cells, without rucaparib), 189% (inactive); in test [13] (at 0.313 µM, OCI-P5x cells, with rucaparib 20 µM, 100% = cells with rucaparib alone), 85.4% (active); in test [13] (at 0.313 µM, OCI-P5x cells, without rucaparib), 62.1% (active). The viability in test [13] (at 1.25 µM, OCI-C5x cells, with rucaparib 10 µM, 100% = cells with rucaparib alone) was 128% (inactive); in test [13] (at 1.25 µM, OCI-C5x cells, without rucaparib) it was 117% (inactive); in test [13] (at 1.25 µM, OCI-P5x cells, with rucaparib 20 µM, 100% = cells with rucaparib alone), 70% (active); in test [13] (at 1.25 µM, OCI-P5x cells, without rucaparib) it was 40.7% (active); in [13] (at 5 µM, OCI-C5x cells, with rucaparib 10 µM, 100% = cells with rucaparib alone), 73.1% (active); in test [13] (at 5 µM, OCI-C5x cells, without rucaparib), 56.4% (active). In addition, the viability was 46.2% (active) in [13] (at 5 µM, OCI-P5x cells, with rucaparib 20 µM, 100% = cells with rucaparib alone) and 30.7% (active) in test [13] (at 5 µM, OCI-P5x cells, without rucaparib). Also, in test [14], the remaining NAD is 10 nM (inactive). Further, the luciferase signal in test [15] was 48 AU (inactive).

Consider `CCCCOc1cc(CC2CNC(=O)N2)ccc1OC` (stereo not given), for which, in test [9], the inhibition was 1.84% (inactive). The red/green cell ratio (normalised) in test [10] was 1.01 (inactive). Further, the results for the normalised cell number in test [10] (setting [18]) and in [10] (setting [19]) were 1.14 and 1.15, respectively. The fold change in [17] (stronger effect = lower value, cell number ratio, induced over uninduced) was 0.994 (inactive) and 1.05 (inactive) and 0.91 (inactive); in test [17] (measured here: relative caspase fold change +Dox/-Dox), 1.87 and 1.3 and 0.769. Also, the cell count is 10200 and 6130 and 8720 in test [17] (measured here: total cells with miR-34 induction, stronger effect = lower value); 10300 and 5830 and 9590 in test [17] (measured here: total cells without miR-34 induction). Besides, the luciferase signal in test [15] was 60 AU (inactive). Moreover, the z-score in [16] is 0.26 (inactive) and -0.055 (inactive).

In the case of `CC1NC(=O)NC1=O` (stereo not given), in test [9], the inhibition is -12% (inactive). Also, in [10], the red/green cell ratio (normalised) is 0.85 (inactive). Also, the normalised cell number in test [10] (setting [18]) was found to be 0.94; in test [10] (setting [19]), 0.79.

`COc1cc(CNC(=O)CCCC/C=C/C(C)C)ccc1O`: the inhibition in [1] is -19.2%; in test [9] it was 18.7% (inactive). Moreover, the score in test [2] came to 0.57. Further, the rescue above control in test [3] amounted to 10.3. Moreover, the cytochrome c release ratio in test [4] amounted to 1.29. Further, the inhibition of aggregation in [5] came to 71.9%. The glutamate uptake change in [6] was -9.59%. Besides, in [7], the aggregation suppression score was 0.5. Besides, the survival in test [8] was 2.67 (inactive). Also, the red/green cell ratio (normalised) in [10] was 0.88 (inactive). Moreover, the normalised cell number turned out to be 1.14 in test [10] (setting [18]) and 1 in test [10] (setting [19]). Further, the result in test [11] was inactive. Moreover, the z-score was -0.437 (inactive) in test [12] (setting [20]); -0.16 in test [12] (setting [21]); 0.07 (inactive) and 0.225 (inactive) in test [16]. In addition, the remaining NAD in test [14] was 10 nM (inactive). Besides, the luciferase signal in [15] was 32 AU (inactive).

Regarding `CC(=O)/C(=C\c1ccccc1)CC(=O)O`, the inhibition in [9] was 3.72% (inactive). In [10], the red/green cell ratio (normalised) is 0.99 (inactive). In addition, the results for the normalised cell number in test [10] (setting [18]) and in test [10] (setting [19]) were 1.18 and 1.16, respectively.

Take `COc1cc(-c2coc3cc(OCc4ccccc4)c(OC)c(O)c3c2=O)cc(OCc2ccccc2)c1OC`: the inhibition in test [9] was 16.5% (inactive). Besides, the red/green cell ratio (normalised) in test [10] was 0.82 (inactive). The normalised cell number in test [10] (setting [18]) was determined as 1.05; in [10] (setting [19]), 0.86.

A word on the inhibition: it is the change of the read-out against control, counted positive when it falls. As a reminder, the viability is a read-out of living cells in per cent, often relative to untreated cells.
